5 molecules from PubChem BioAssay can be followed below.

Test [1] concerns Plasmodium falciparum Sir2 (PF13_0152, Sir2A). The test is described as follows: Plasmodium falciparum Sir2A binding compounds – biochemical, small-molecule microarray, 635 nm fluorescence, primary screen (AID 1098).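 Note: score merges spot fluorescence intensity with its signal-to-noise ratio.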 To be noted: fluorescence 635 nm, higher = more signal.
Test [2] is described as follows: probe aDKK1 binding to arrayed compounds – biochemical, biotinylated probe, 635/667 nm fluorescence, primary screen (AID 1099).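 Note: score merges 667nm spot fluorescence with signal to noise across triplicate slides.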 The conditions noted are these: small-molecule microarray, higher = more signal.
Test [3] can be described thus: probe aCHRDL2 binding to arrayed compounds – biochemical, biotinylated probe, 635/667 nm fluorescence, primary screen (AID 1100). The conditions noted are these: small-molecule microarray, higher = more signal.
Test [4] in a line: change in splice reporter luminescence, either direction, cell-based, HEK293, spliceosome inhibition project, primary screen (AID 1101).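 Note: HEK293 cells carrying a splicing-competent luciferase reporter gene; test concentration not given here.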 To be noted: HEK293 splicing luciferase reporter, 24 h, higher = more signal, called active from +8 up or from −8 down.
Test [5] has as its target Fibroblast growth factor 10 (Homo sapiens) (UniProt O15520). As to the kind of experiment: compounds binding fibroblast growth factor 10 – biochemical, small-molecule microarray, 635 nm fluorescence, primary screen (AID 1102). The conditions noted are these: FGF10 binding, fluorescence 635 nm, higher = more signal.
Test [6] relates to glycogen synthase kinase-3 (GSK3A per assay name; protocol says GSK3B). As to the kind of experiment: compounds binding glycogen synthase kinase-3 – biochemical, small-molecule microarray, 635 nm fluorescence, GSK3A, primary screen (AID 1103). Note: the record names both GSK3A and GSK3B. The conditions noted are these: fluorescence 635 nm, higher = more signal.
Test [7] concerns the target Epidermal growth factor receptor (Homo sapiens) (UniProt P00533). The test is described as follows: compounds binding epidermal growth factor receptor – biochemical, small-molecule microarray, 635 nm fluorescence, primary screen (AID 1104).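 Note: score merges 667 nm emission intensity with spot signal to noise over triplicate slides.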 The conditions noted are these: EGFR binding, higher = more signal.
Test [8] deals with Follistatin-related protein 3 (Homo sapiens) (UniProt O95633). As to the kind of experiment: compounds binding follistatin-related protein 3 – biochemical, small-molecule microarray, 635 nm fluorescence, primary screen (AID 1105).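 Note: score merges emission near 667 nm and signal to noise per printed spot across three slides.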 To be noted: FSTL3 binding, higher = more signal.
Test [9] addresses Dickkopf-related protein 1 (Homo sapiens) (UniProt O94907). The test is described as follows: small molecules binding DKK1 protein – biochemical, small-molecule microarray, 635 nm fluorescence scan, primary screen (AID 1106).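 Note: score merges emission near 667 nm with signal to noise over three replicate slides.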 To be noted: higher = more signal.
Test [10] deals with Inhibin beta A chain (activin A). The test is described as follows: small molecules binding activin A – biochemical, small-molecule microarray, 635 nm fluorescence scan, primary screen (AID 1107).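 Note: mouse activin A protein probed at 4.33 µg/mL on printed slides; score merges bound-protein fluorescence near 667 nm with spot signal-to-noise.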 To be noted: INHBA, higher = more signal.
For test [11], the system named is Human papillomavirus type 1a protein E7 (residues 44-93). The test is described as follows: small molecules binding HPV E7 44-93 – biochemical, small-molecule microarray, residues 44-93, 635 nm fluorescence, primary screen (AID 1108).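 Note: E7 fragment applied at 1 µg/mL in TBST for 1 h at 4 C; score combines spot fluorescence with its signal to noise ratio.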 The conditions noted are these: fluorescence 635 nm, higher = more signal.
Test [12] in a line: hepatitis C replication reporter changes, two-sided – Huh7 cells, luciferase reporter, HCV replication inhibitor project, primary screen (AID 1109).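 Note: huh7 hepatoma cells harbouring a luciferase neomycin HCV replicon reporter; luciferase luminescence as measure of HCV replicon replication; test concentration not given here.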 To be noted: Huh7 HCV replicon luciferase reporter, 48 h; higher = more signal. For orientation: Reporter assays use an easily measured gene product as a stand-in for the process of interest.
For test [13], the target named is Left-right determination factor 2 (Homo sapiens) (UniProt O00292). The test is described as follows: small molecules binding LEFTY2 protein – biochemical, small-molecule microarray, 635 nm fluorescence scan, primary screen (AID 1110). The conditions noted are these: higher = more signal.
The target in test [14] is Calmodulin-1 (Homo sapiens) (UniProt P0DP23). The test is described as follows: small molecules binding calmodulin-1 with EGTA – biochemical, small-molecule microarray, Cy5-labelled CALM1, profiling panel (AID 1111).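 Note: labelled calmodulin applied in Tris saline Tween buffer holding calcium plus EGTA and DTT.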 The conditions noted are these: Cy5-CALM1 binding fluorescence, higher = more signal.
The target is the same in test [15]. As to the kind of experiment: small molecules binding Ca-loaded calmodulin-1 – biochemical, small-molecule microarray, Cy5-labelled CALM1, plus calcium, artefact control for SMM control-protein annotation, profiling panel (AID 1112).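 Note: score merges spot fluorescence with signal to noise from triplicate slides.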 The conditions noted are these: Cy5-CALM1 binding fluorescence, higher = more signal.
Test [16] in a line: probe aWnt5a binding to arrayed compounds – biochemical, biotinylated probe, 635/667 nm fluorescence, primary screen (AID 1113).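 Note: score merges 667 nm fluorescence intensity with signal-to-noise per printed feature.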 To be noted: small-molecule microarray, higher = more signal.
The nature of test [17]: probe aShh binding to arrayed compounds – biochemical, biotinylated probe, 635/667 nm fluorescence, primary screen (AID 1114).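 Note: probe is biotin-labelled aShh protein from a stem cell growth factor screen; measures binding of labelled protein to compounds printed on the slide; score merges feature fluorescence at 667 nm with signal-to-noise.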 To be noted: small-molecule microarray, higher = more signal.
A short description of test [18]: probe aNog binding to arrayed compounds – biochemical, biotinylated probe, 635/667 nm fluorescence, primary screen (AID 1115).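 Note: probe is biotinylated aNog protein used at 0.15 µg/mL for 1 h at 4 C; z-score combines 667 nm fluorescence of each spot with its signal to noise.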 The conditions noted are these: small-molecule microarray, higher = more signal.
Test [19] deals with Torsin-1A-interacting protein 1 (Homo sapiens) (UniProt Q5JTV8). The test is described as follows: compound microarray binding of lysate hLAP1 – cell lysate, small-molecule microarray, COS7 lysate, 635/667 nm fluorescence, primary screen (AID 1116). The conditions noted are these: 635 nm fluorescence, higher = more signal.
In test [20] the target is Alpha-bungarotoxin (Bungarus multicinctus) (UniProt P60615). The test is described as follows: compounds binding labelled alpha-BTX control protein – biochemical, small-molecule microarray, Alexa647 label, 635/667 nm fluorescence, artefact control for SMM control protein annotation, profiling panel (AID 1117). To be noted: alpha-BTX-A647 binding fluorescence, higher = more signal.

SMILES strings stand for the structures. Active and inactive are the calls of the source.

Sequence of Epidermal growth factor receptor (Homo sapiens) (P00533 whole entry, looked up): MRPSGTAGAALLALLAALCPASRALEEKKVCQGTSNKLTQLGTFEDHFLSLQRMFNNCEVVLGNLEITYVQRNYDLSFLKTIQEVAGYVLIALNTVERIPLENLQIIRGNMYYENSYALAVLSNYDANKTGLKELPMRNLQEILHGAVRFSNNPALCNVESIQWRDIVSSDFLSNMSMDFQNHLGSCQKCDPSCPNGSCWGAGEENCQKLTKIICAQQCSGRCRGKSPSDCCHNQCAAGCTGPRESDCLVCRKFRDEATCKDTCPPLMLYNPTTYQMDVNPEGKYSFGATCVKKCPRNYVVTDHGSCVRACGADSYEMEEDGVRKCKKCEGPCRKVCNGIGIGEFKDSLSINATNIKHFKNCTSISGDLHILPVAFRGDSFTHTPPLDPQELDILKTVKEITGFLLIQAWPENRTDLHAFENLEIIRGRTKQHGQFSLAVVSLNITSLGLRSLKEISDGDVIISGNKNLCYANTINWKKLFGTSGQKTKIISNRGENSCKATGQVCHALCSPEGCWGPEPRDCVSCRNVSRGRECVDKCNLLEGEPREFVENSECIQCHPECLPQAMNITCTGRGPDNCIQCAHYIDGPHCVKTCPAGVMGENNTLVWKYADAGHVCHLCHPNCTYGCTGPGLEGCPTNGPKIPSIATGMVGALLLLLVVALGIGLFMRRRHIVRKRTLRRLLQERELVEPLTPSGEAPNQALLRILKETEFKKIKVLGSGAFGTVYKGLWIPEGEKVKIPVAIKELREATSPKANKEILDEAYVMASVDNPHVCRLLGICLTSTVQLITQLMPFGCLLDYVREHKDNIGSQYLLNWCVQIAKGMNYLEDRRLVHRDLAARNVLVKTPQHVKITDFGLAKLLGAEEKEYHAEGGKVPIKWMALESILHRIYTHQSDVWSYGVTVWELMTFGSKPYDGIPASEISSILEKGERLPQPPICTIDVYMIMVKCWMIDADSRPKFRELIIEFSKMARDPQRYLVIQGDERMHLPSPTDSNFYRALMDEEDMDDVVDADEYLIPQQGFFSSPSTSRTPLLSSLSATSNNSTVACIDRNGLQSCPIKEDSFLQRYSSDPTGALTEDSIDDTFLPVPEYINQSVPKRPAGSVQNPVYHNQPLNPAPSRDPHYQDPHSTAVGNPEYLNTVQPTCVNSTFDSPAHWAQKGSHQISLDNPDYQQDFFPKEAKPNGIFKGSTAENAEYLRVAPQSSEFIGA
Sequence of Alpha-bungarotoxin (Bungarus multicinctus) (P60615 whole entry, looked up): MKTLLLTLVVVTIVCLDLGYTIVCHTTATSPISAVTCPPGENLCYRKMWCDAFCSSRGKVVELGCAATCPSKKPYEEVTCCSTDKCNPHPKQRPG
Sequence of Fibroblast growth factor 10 (Homo sapiens) (O15520 whole entry, looked up): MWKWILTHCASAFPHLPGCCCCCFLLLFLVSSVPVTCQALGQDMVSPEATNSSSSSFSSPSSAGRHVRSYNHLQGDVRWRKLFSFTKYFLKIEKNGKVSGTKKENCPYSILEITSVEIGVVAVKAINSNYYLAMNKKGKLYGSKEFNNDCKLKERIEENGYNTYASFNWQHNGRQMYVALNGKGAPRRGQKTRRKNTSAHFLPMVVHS
Sequence of Follistatin-related protein 3 (Homo sapiens) (O95633 whole entry, looked up): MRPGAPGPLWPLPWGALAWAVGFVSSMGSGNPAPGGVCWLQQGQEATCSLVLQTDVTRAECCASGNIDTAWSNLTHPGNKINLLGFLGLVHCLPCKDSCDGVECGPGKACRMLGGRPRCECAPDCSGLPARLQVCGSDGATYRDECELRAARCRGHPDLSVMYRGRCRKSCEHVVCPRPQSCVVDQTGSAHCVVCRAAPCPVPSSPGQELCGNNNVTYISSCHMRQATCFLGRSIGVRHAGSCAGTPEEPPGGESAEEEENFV
Sequence of Torsin-1A-interacting protein 1 (Homo sapiens) (Q5JTV8 whole entry, looked up): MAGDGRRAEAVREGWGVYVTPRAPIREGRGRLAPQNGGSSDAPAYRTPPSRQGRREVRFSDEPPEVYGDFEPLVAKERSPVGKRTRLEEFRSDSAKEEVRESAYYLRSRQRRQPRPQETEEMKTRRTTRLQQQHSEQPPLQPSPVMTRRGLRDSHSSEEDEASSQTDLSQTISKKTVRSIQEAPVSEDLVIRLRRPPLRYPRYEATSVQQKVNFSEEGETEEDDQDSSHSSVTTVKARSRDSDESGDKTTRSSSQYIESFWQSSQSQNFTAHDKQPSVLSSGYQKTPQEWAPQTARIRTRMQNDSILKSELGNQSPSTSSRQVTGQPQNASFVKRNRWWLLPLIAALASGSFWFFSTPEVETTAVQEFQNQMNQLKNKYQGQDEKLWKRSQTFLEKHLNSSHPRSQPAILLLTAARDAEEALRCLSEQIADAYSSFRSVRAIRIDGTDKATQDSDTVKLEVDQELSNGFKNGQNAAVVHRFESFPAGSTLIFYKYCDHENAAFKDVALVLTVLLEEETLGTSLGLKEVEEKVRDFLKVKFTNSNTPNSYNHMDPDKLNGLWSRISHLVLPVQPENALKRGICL
Sequence of Dickkopf-related protein 1 (Homo sapiens) (O94907 whole entry, looked up): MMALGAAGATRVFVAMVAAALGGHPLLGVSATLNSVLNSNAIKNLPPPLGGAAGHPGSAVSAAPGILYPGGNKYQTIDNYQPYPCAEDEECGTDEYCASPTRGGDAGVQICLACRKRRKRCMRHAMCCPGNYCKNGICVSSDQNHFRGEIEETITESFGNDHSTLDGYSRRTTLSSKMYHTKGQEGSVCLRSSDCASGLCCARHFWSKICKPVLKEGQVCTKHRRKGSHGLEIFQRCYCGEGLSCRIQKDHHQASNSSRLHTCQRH
Sequence of Left-right determination factor 2 (Homo sapiens) (O00292 whole entry, looked up): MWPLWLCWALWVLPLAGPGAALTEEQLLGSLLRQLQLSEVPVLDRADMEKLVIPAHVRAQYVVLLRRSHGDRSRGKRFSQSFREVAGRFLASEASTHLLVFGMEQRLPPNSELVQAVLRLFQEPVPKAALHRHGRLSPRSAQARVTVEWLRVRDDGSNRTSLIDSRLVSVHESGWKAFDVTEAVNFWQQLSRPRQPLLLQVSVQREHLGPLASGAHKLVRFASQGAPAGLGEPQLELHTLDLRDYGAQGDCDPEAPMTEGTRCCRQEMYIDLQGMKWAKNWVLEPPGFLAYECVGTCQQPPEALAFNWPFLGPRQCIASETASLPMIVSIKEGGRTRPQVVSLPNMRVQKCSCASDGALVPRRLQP

On to `COC(=O)C(CC#Cc1ccc2c(c1)[C@]1(C(=O)N2)[C@H](C(=O)NC[C@H](O)c2ccccc2)[C@H]2C(=O)O[C@H](c3ccccc3)[C@H](c3ccccc3)N2[C@@H]1c1ccc(O)cc1)C(=O)OC`, for which the composite z-score in test [1] is 0.535; in [2], -0.107; in test [3], 0.369; in [5], 0.243; in [6], -0.857; in test [7] it was 0.221. For the same molecule, the composite z-score in test [8] was -0.0104; in [9] it was -0.293; in test [10], -0.137; in test [11] it was -0.603; in [13], -0.357; in test [14], -0.113. Further, the composite z-score in [15] is -0.327; in test [16] it was -0.217; in test [17], -0.138; in test [18] it was -0.121; in test [19], -0.223; in test [20], -0.111. Further, the z-score is 0.266 (inactive) in [4] and -1.7 in test [12].
Take `COc1ccc(CCNC(=O)[C@@H]2c3ccccc3C(=O)N(Cc3cc(F)cc(C(F)(F)F)c3)[C@H]2c2ccc(CO)cc2)cc1`: the composite z-score in [1] came out at 0.181; in test [2], 1.89; in [3], 0.877; in [5] it was 0.12; in [6], 0.765; in test [7], 0.321. Moreover, the composite z-score is 1.1 in test [8]; 0.157 in test [9]; 1.08 in [10]; 0.45 in [11]; 0.262 in test [13]; 1.05 in [14]. In addition, the composite z-score in [15] was 0.197; in test [16], 0.0438; in test [17] it was -0.314; in test [18] it was 1.86; in test [19], 1.59; in test [20], 0.715. In addition, the z-score in test [4] is -0.267 (inactive); in test [12] it was -0.989.
Consider `COC(=O)Cn1c(C(=O)N(C)C)cc2c1C[C@H]1CN(C(=O)c3ccccc3)[C@@](Cc3ccccc3)(C(=O)OC)[C@@H]21`, for which the composite z-score in test [1] is 0.272; in test [2] it was 0.605; in test [3] it was 0.686; in test [5] it was -0.482; in test [6], -1.25; in [7], 0.183. In addition, the composite z-score was -0.326 in [8]; -0.578 in test [9]; 0.865 in test [10]; -1.8 in test [11]; 0.103 in [13]; 0.371 in test [14]. Also, the composite z-score is -0.198 in [15]; 0.0077 in test [16]; 0.253 in test [17]; -0.354 in test [18]; -0.878 in [19]; 0.195 in test [20]. Besides, the z-score in test [4] is -0.332 (inactive); in test [12], -0.0967.
For `COC(=O)[C@H]1N=C(c2ccc(OCCCO)cc2)O[C@H]1c1ccccc1N=[N+]=[N-]`, the composite z-score in test [1] is 1.08; in [2], 0.927; in test [3], 1.34; in [5], -0.0781; in test [6], 0.205; in test [7], -0.454. The composite z-score in [8] is -0.359; in [9] it was -0.529; in test [10], 1.21; in test [11] it was 1.05; in [13], -0.223; in test [14] it was 0.203. Also, the composite z-score in test [15] was found to be 0.28; in test [16], 0.16; in test [17], 0.468; in [18] it was 1.29; in [19], 0.451; in [20], 1.08. Also, the z-score in test [4] was -0.977 (inactive); in test [12], -1.78.
Take `COc1cccc(C)c1NC(=O)O[C@H]1[C@H](OC(=O)Nc2ccc3c(c2)OCO3)[C@H](OC(=O)Nc2ccc3c(c2)OCO3)[C@@H](OC)O[C@@H]1CO`: the composite z-score in test [1] is 1.28; in [2], -0.0573; in test [3], 0.306; in [5], 1.39; in [6] it was 1.34; in test [7], 0.169. Moreover, the composite z-score in test [8] amounted to 1.01; in [9] it was 0.487; in test [10], 0.69; in test [11] it was 1.47; in test [13] it was 0.262; in test [14], 1.6. Further, the composite z-score in [15] is -0.406; in test [16] it was 0.122; in test [17] it was 0.715; in [18] it was 0.351; in [19], 0.305; in test [20], 1.57. Also, the z-score in [4] was -0.316 (inactive); in test [12], -0.466.
